Assay results taken from PubChem BioAssay AID2283193 (EPA ToxCast).
Inconclusive results are not listed. Calls of active or inactive are those of the source. The calls were made as follows: active = hit-call score of the fitted dose curve at least 0.9, where 1 is the maximum; inconclusive = response in the unintended direction; inactive = score below 0.9.

What follows are compounds tested against human Protein Kinase C, zeta (PKCz), PRKCZ (gene 5590) (UniProt Q05513) (assay: NVS_ENZ_hPKCz: NovaScreen (NVS) Enzymatic Assay for human Protein Kinase C, zeta (PKCz)).
Chain of human Protein Kinase C, zeta (PKCz), PRKCZ (gene 5590) (Q05513 whole entry, looked up): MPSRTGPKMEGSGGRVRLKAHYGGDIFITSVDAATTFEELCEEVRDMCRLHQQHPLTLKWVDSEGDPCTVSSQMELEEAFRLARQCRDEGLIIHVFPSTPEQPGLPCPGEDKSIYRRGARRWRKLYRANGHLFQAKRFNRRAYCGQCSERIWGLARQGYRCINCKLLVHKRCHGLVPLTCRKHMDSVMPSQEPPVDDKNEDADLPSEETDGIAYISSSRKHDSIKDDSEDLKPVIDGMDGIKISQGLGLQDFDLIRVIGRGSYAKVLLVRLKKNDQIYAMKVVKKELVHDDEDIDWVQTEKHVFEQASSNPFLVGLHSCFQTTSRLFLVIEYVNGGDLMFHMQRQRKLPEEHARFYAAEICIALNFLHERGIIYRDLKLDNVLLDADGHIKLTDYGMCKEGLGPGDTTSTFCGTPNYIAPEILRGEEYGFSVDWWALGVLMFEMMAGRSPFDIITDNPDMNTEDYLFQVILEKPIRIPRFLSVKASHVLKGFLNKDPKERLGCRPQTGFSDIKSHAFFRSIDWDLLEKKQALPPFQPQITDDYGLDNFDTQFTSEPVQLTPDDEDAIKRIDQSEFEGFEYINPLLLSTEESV
Procedure: NVS_ENZ_hPKCz is a biochemical, single-readout assay that uses extracted gene-proteins in a cell-free assay. Measurements were taken 1 hour after chemical dosing in a 384-well plate.NVS_ENZ_hPKCz is one of one assay component(s) measured or calculated from the NVS_ENZ_hPKCz assay. It is designed to make measurements of enzyme activity, a form of enzyme reporter, as detected with fluorescence intensity signals by Fluorescence and electrophoretic mobility shift technology.Data from the assay component NVS_ENZ_hPKCz was analyzed into 1 assay endpoint. This assay endpoint, NVS_ENZ_hPKCz, was analyzed in the positive analysis fitting direction relative to DMSO as the negative control and baseline of activity. Using a type of enzyme reporter, loss-of-signal activity can be used to understand changes in the enzymatic activity as they relate to the gene PRKCZ. Furthermore, this assay endpoint can be referred to as a primary readout, because this assay has produced multiple assay endpoints where this one serves a enzymatic activity function. To generalize the intended target to other relatable targets, this assay endpoint is annotated to the kinase intended target family, where the subfamily is serine/threonine kinase.
Binding assays used specific radioligands (tritiated, iodinated) with non-radioactive competitive displacement ligands in agonist or antagonist protocols (as indicated) and various reference compounds and inhibitors to titrate specific binding to receptors and transporters. Most enzyme assays (CYPs, kinases, phosphatases, proteases, HDACs) used recombinant protein and specific substrates (fluorescence mostly, some colorimetric and radioactive) and inhibitors, followed by a biochemical separation of substrate and product. All assays for the biochemical HTS were initially run in duplicate at a single concentration (10 uM for CYP450 assays and 25 uM for all others). Assay-chemical combinations meeting a pre-defined threshold (e.g., 30% inhibition and other criteria defined below) were then run in singleton concentration-response format with maximum concentration of 20 uM for CYPs and 50 uM for all others. Each assay was run with positive and negative controls, and concurrent controls on every plate. The follow-up (secondary) screen tested active chemical-pairs in concentration series, as well as a few additional assays not tested in the primary screen, some selected negative inactives, and several cases re-run in the concentration series for confirmatory purposes.
In the case of `COC(=O)c1ccccc1S(=O)(=O)NC(=O)N(C)c1nc(C)nc(OC)n1`, the outcome is reported as “inactive”. In the case of `COCC(C)N(C(=O)CCl)c1c(C)csc1C` (stereo not given), the outcome is reported as “inactive”. In the case of `CCCCC(CC)COC(=O)c1ccccc1C(=O)OCC(CC)CCCC` (stereo not given), the outcome is reported as “inactive”. For `CCOP(=S)(OCC)Oc1ccc2c(C)c(Cl)c(=O)oc2c1`, the outcome was “inactive”. `S=C1NCCN1` was tested, and the outcome was “inactive”.
